# Reference: PubChem BioAssay AID1240 (Sanford-Burnham Center for Chemical Genomics, 2008)
# In all, about 50,000 compounds went through this assay and about 800 (1.6%) showed an effect of 50% or more. For the sample, strong results were picked, then their nearest neighbours and some compounds at random.
# Target: Bcl-2-like protein 10 (Homo sapiens) (UniProt Q9HD36)
# Assay: TR3 peptide-Bcl-B binding displacers, biochemical primary FP assay, phenotype converters (AID 1240);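 note: 0% = Bcl-B with tracer peptide and DMSO and 100% = tracer peptide lacking Bcl-B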
# Conditions: GST-Bcl-B / FITC-TR3 peptide fluorescence polarization; stronger effect = higher value; compound at 3.75 mg/L
# Sequence of Bcl-2-like protein 10 (Homo sapiens) (Q9HD36 whole entry, looked up): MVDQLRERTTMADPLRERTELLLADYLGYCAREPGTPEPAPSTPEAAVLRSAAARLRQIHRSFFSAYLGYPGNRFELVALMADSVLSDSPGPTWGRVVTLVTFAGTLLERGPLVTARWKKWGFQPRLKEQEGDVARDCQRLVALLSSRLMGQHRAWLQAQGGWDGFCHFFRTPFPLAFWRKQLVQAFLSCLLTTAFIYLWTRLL
row,SMILES,displacement [%]
1,COc1ccc(N(CC(=O)NCCc2ccccc2)S(C)(=O)=O)c(OC)c1,3.4
2,CC(C)CC(NC(=O)c1ccccc1)C(=O)OCC(=O)N1c2ccccc2Sc2ccccc21 (stereo unspecified),9.1
3,CCC(=O)N1CCN(c2nc3ccc([N+](=O)[O-])cc3s2)CC1,-8.8
4,COc1ccc(N2C(=O)NC(=O)/C(=C/c3ccc(-c4ccc([N+](=O)[O-])cc4C)o3)C2=O)cc1,13.6
5,CCOC(=O)C1=C(O)/C(=C/c2ccc(N(C)C)cc2)SC1=Nc1ccc(Cl)cc1,170
6,C=C(Br)Cn1c(C)nc2ccccc21,14.6
7,COc1ccc(CCNC(=O)c2c(Cl)ccc(Cl)c2OC)cc1OC,57
8,COc1ccc(/C=C2/C=C(c3ccc(OC)c(OC)c3)OC2=O)cc1OC,189
9,CCOC(=O)C1=C(C)NC(=O)NC1c1cc(OC)c(OC)c(OC)c1 (stereo unspecified),9.3
10,Cc1ccccc1OCC(=O)Nc1ccccc1CO,-7.8
11,C=CCSc1nc2ccccc2n1C(=O)C1C(C=C(Cl)Cl)C1(C)C (stereo unspecified),7.1
12,COc1ccc(CC(=O)Nc2sc3c(c2C(=O)Nc2ccccc2Cl)CCCC3)cc1,-9.7
13,O=C1NC(=O)C(=Cc2ccc(-c3cccc(Br)c3)o2)C(=O)N1,81.1
14,COC(=O)c1cc(-c2ccc(Br)cc2)nc2ccccc12,0
15,Cc1ccc(/C=C2\SC(=S)N(c3ccc(F)cc3)C2=O)o1,101
16,O=C1c2cccc3cccc(c23)C(=O)N1/N=C/c1ccco1,25.1

row,SMILES,displacement [%]
1,CCOC(=O)c1conc1-c1ccc(SC)cc1,6.5
2,CC(C)(CNC(=O)c1cccnc1)CNC(=O)c1cccnc1,7.9
3,Nc1nonc1C(=O)N/N=C/c1cc(Cl)cc(Cl)c1O,9
4,CCOC(=O)c1ccccc1N(C(=O)C(F)(F)F)C1C=CS(=O)(=O)C1 (stereo unspecified),-3.1
5,CCOc1ccccc1NC1=CC(=O)CC(c2ccccc2)C1 (stereo unspecified),-8.1
6,CCOc1ccc(C=C2C(=O)NC(=O)NC2=O)cc1OCC,14.1
7,Cc1oc2c(CN3CC4(C)CC3CC(C)(C)C4)c(O)ccc2c(=O)c1-c1nc2ccccc2s1 (stereo unspecified),11.2
8,CCOc1cc(/C=N/n2cnnc2)ccc1OCCOc1ccc(Br)cc1,19.3
9,C=CCn1c(=S)[nH]c2sc3c(c2c1=O)CCc1ccccc1-3,-4.7
10,O=[N+]([O-])c1ccc(N/N=C/c2ccc(-c3ccc(Cl)cc3)o2)cc1,-4
11,O=C1NC(=S)N/C1=C\c1ccccc1,0.7
12,O=C1OC(c2cccs2)=N/C1=C\c1cccc(Cl)c1Cl,29.5
13,O=C(COc1ccc(Cl)cc1Br)NNC(=O)c1ccncc1,-4.5
14,Cn1c(-n2c(CCN3C(=O)c4ccccc4C3=O)nc3ccccc3c2=O)nc2ccccc21,66.3
15,N#C/C(=C\c1ccc(-c2ccc(Cl)cc2)o1)c1ccc(Cl)cc1,123
